Assay results as given in PubChem BioAssay (NCI).
Several values for one entry are separate records, joined by “and”; a condition that tells them apart may be missing. Equal entries are not always repeated. This is part of a sample that, as a whole, favours compounds with a hit. Of some 83,000 tested, about 20% had one in any assay.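 Cell lines were cultured in 96-well plates, exposed to a single compound concentration, and assessed for percent growth 48 hours later.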

Assays:
Assay in all cases: NCI-60 one-dose screen, 48 h (100 = growth as untreated, 0 = no growth, -100 = all killed)
Settings in all cases: 10 µM unless noted; active means growth percent below 10; inactive means the rest
NCI-H23 lung = system: NCI-H23 lung
NCI-H226 lung = system: NCI-H226 lung
NCI-H460 lung = system: NCI-H460 lung
HOP-92 NSCLC = system: HOP-92 NSCLC
NCI-H522 lung = system: NCI-H522 lung
A549/ATCC NSCLC = system: A549/ATCC NSCLC
786-0 renal = system: 786-0 renal
COLO 205 colon = system: COLO 205 colon
DU-145 prostate = system: DU-145 prostate
K-562 leukemia = system: K-562 leukemia
MALME-3M melanoma = system: MALME-3M melanoma
MDA-MB-231 breast = system: MDA-MB-231 breast
RXF 393 renal = system: RXF 393 renal
SF-268 CNS = system: SF-268 CNS
SF-295 CNS = system: SF-295 CNS
SF-539 CNS = system: SF-539 CNS
UACC-257 melanoma = system: UACC-257 melanoma
M14 melanoma = system: M14 melanoma
HOP-62 NSCLC = system: HOP-62 NSCLC

Measured: growth

Cc1c(O)nc(N)[nH]c1=O
inactive: NCI-H23 lung 93.8% | NCI-H226 lung 106% | NCI-H460 lung 104% | HOP-92 NSCLC 108% | NCI-H522 lung 99.5% | A549/ATCC NSCLC 99.9% | 786-0 renal 114% | COLO 205 colon 116% | DU-145 prostate 119% | K-562 leukemia 118% | MALME-3M melanoma 109% | MDA-MB-231 breast 104% | RXF 393 renal 118% | SF-268 CNS 123% | SF-295 CNS 97.4% | SF-539 CNS 106% | UACC-257 melanoma 105% | M14 melanoma 98.5%

C(=N\OCCc1ccccc1)/c1ccccn1
inactive: NCI-H23 lung 109% | NCI-H226 lung 121% and 108% | HOP-62 NSCLC 127% | NCI-H460 lung 103% and 111% | HOP-92 NSCLC 103% | NCI-H522 lung 112% and 102% | A549/ATCC NSCLC 102% and 101% | 786-0 renal 96.7% and 97.1% | COLO 205 colon 135% and 115% | DU-145 prostate 111% and 106% | K-562 leukemia 115% | MALME-3M melanoma 153% and 95.9% | MDA-MB-231 breast 124% and 112% | RXF 393 renal 116% and 119% | SF-268 CNS 107% and 105% | SF-295 CNS 96.6% | SF-539 CNS 104% and 93.6% | UACC-257 melanoma 109% and 104%

N=C(N)N1CCc2ccccc2C1
inactive: NCI-H23 lung 87.2% and 106% | NCI-H226 lung 97.6% and 108% | NCI-H460 lung 103% and 95.5% | HOP-92 NSCLC 156% | NCI-H522 lung 83.9% and 118% | A549/ATCC NSCLC 81.9% and 96.9% | 786-0 renal 87.5% and 112% | COLO 205 colon 100% and 106% | DU-145 prostate 105% and 97.3% | K-562 leukemia 71.4% and 108% | MALME-3M melanoma 82% and 110% | MDA-MB-231 breast 99% and 103% | RXF 393 renal 97.2% and 121% | SF-268 CNS 98.9% and 97.3% | SF-295 CNS 88% and 106% | SF-539 CNS 104% and 96.8% | UACC-257 melanoma 86.5% and 95.4% | M14 melanoma 93.2% and 108%

Cc1ccc(N)cc1S(=O)(=O)O
inactive: NCI-H23 lung 109% and 107% | NCI-H226 lung 109% | HOP-62 NSCLC 104% and 112% | NCI-H460 lung 109% and 107% | HOP-92 NSCLC 93.1% | NCI-H522 lung 127% | A549/ATCC NSCLC 108% and 102% | 786-0 renal 107% and 98.5% | COLO 205 colon 109% and 111% | DU-145 prostate 111% and 119% | K-562 leukemia 98.3% and 85.5% | MALME-3M melanoma 122% and 113% | MDA-MB-231 breast 109% | RXF 393 renal 124% and 108% | SF-268 CNS 101% and 102% | SF-295 CNS 111% and 112% | SF-539 CNS 104% and 120% | UACC-257 melanoma 117% and 92.7% | M14 melanoma 105% and 101%
